{"source": "PubChem BioAssay AID2737", "about": "(National Center for Advancing Translational Sciences (NCATS), 2010)", "note": "Calls of active or inactive are those of the source.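 Rule for the calls: active = compounds inhibiting cruzain with a measured inhibition constant Ki under 100 µM; inactive = the rest.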", "data": [{"target": "Cruzipain (Trypanosoma cruzi) (UniProt P25779)", "sequence (P25779 123-467 limits assumed)": "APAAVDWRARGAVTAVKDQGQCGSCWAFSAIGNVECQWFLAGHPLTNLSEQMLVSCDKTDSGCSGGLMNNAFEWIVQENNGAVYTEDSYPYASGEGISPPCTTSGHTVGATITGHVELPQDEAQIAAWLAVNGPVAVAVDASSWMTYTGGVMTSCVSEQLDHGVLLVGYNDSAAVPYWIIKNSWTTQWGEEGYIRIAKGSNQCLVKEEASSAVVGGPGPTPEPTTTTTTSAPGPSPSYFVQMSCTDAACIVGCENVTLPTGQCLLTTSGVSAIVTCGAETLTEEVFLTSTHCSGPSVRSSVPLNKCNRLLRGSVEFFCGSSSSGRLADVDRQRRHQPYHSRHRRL", "test": "Confirmation Competitive Binding Assay for Inhibitors of Cruzain", "settings": "recombinant cruzain, Z-FR-AMC fluorogenic cleavage, Ki", "experimental": "Cruzain is a cysteine protease from the tropical parasite Trypanosoma cruzi. This assay protocol is for follow-up Ki determination of cruzain inhibitors of interest. Cruzain inhibition was determined using a competitive binding assay. See following references for additional details: Jadhav A, et al. J Med Chem. 2010 Jan 14;53(1):37-51. Mott BT, et al. J Med Chem. 2010 Jan 14;53(1):52-60. Assay Provider: Shoichet, Brian; University of California, San Fancisco Screening Center PI: Austin, C.P. Screening Center: NIH Chemical Genomics Center [NCGC]\nCruzain activity was measured by monitoring the cleavage of the fluorogenic substrate Z-Phe-Arg-aminomethylcoumarin (Z-FR-AMC). All cruzain assays were performed in Sodium Acetate 0.1 M pH 5.5 and in the presence of 5 mM dithiothreitol (DTT). The final concentration of cruzain was 0.4 nM, and the substrate concentration was 2.5 uM (Km = 2 uM), except for Ki determination, when the Z-FR-AMC varied from 0.31 to 20 uM, in two fold increments. Assays were conducted in presence of 0.01% Triton X-100. Assays were followed for five minutes, and activity was calculated based on initial rates. […] Data was analyzed with Prism 4 (GraphPad), and Ki values were determined from Lineweaver-Burk and Dixon plots.", "values": [{"smiles": "Cc1ccc(C)c(OCCn2c(CCNC(=O)C3CCCCC3)nc3ccccc32)c1", "Potency": "2000 nM (active)"}, {"smiles": "O=C(COc1ccccc1Br)NCCc1nc2ccccc2[nH]1", "Potency": "2000 nM (active)"}]}]}
